TDP1 cell noCPT: qHTS for Inhibitors of human tyrosyl-DNA phosphodiesterase 1 (TDP1): qHTS in cells in absence of CPT; AID 686978, 2013; DT40 Tdp1-/- hTDP1 cells, no CPT, ATP luminescence, 48 h; actives 15% (n = 420,000); Potency, µM (doses to about 46.2 µM), for inactives: at the highest dose activity change, negative = growth inhibition, most hits filed as inhibitors; also: potency is read from the fitted curve at half-maximal effect; nearly all actives have a fitted effect of over 55% in size
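No-CPT arm: Tdp1-/-;hTDP1 DT40 cells (400/well) plus compounds, incubated ≥48 hr at 37 °C. Readout CellTiter-Glo luminescence.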
HT1080-NT tox: kills 2HG-producing HT-1080-NT fibrosarcoma cells. HT-1080-NT fibrosarcoma viability, CellTiter-Glo ATP luminescence, 48 h. Potency, µM (series often up to 46.1 µM), inactives show top-dose activity, negative = less viability, actives largely listed as cytotoxic. actives 1.6% (n = 360,000). AID 686970;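 also: NT is the 2HG producing partner of a matched IDH1 knockdown line; potency is read from the fitted curve at half-maximal effect; 0% = DMSO-treated cells and -100% = media-only wells without cells; nearly all actives have a fitted effect of over 55% in size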
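750 cells/well, RPMI + 5% FBS; 2 h settle, compound pin-transfer, 48 h at 37 degrees C. CellTiter-Glo 10 min RT, luminescence. Normalized to DMSO and media-only wells.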
HT1080 IDH1KD tx: kills HT-1080 cells with IDH1 knockdown; actives 2% (n = 360,000); AID 686971; Potency, µM (highest dose often 46.1 µM), for the others: top-dose activity, negative = toxicity, usual class: cytotoxic; HT-1080 IDH1 knockdown viability, ATP luminescence, 48 h;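 also: potency is read from the fitted curve at half-maximal effect; 0% = DMSO wells and -100% = cell-free medium wells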
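Using the IDH1-knockdown HT-1080 line run in the same batch and compound series as the NT line, viability after 48 h at 37 °C was determined by CellTiter-Glo luminescence and expressed as % activity.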
IL-1B inflam inh: inflammasome signaling inhibition, IL-1 beta readout | THP-1 LPS/ATP IL-1B secretion, AlphaLISA, 16 h; hits give low values | activity change, % at 57.5 µM | actives 4.7% (n = 360,000) | AID 743279; in the data active = activity change below about -50%; inconclusive = mostly about -30% to -49%
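Secreted IL-1B measured by AlphaLISA bead assay after 16 h compound exposure of THP-1 cells; compounds (final up to 57.5 uM) added 1 h before LPS (250 ng/mL) and ATP (1.25 mM) stimulation; lower signal means less secretion.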
TDP1 cell CPT: DT40-hTDP1 cell growth loss with CPT. chicken DT40 Tdp1-/-;hTDP1 cells + 20 nM CPT, ATP luminescence, 48 h. Potency, µM (titrated, usually from 46.2 µM), for inactives: top-dose activity change, negative = growth inhibition, usual class: inhibitors. actives 12% (n = 420,000); also: potency is read from the fitted curve at half-maximal effect; nearly all actives have a fitted effect of over 55% in size
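Cell growth measured by CellTiter-Glo luminescence after a minimum 48 h, 37 C compound exposure with 20 nM CPT in Tdp1-knockout DT40 cells stably expressing hTDP1, seeded 400/well; qHTS titration format.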
Starred values were filed as active, the others as inactive; ? = inconclusive; . = not tested or not shown; ! = not confirmed by another sample; [ ] = another dose, or the depositor's remark. Most compounds without a hit are left out; they make up all but 19% or so of the library. Unless noted, calls follow the shape of the dose curve; as a rule, active = well fitted curve in the direction sought with a large enough effect; inconclusive = small, poorly fitted or top-dose-only effect, or another doubt; inactive = no such curve, though single readings can be large; an effect the other way counts as inactive or inconclusive. Unless noted, % is scaled to controls: 0 for no effect and ±100 for the full control effect.

SMILES	TDP1 cell noCPT	HT1080-NT tox	HT1080 IDH1KD tx	IL-1B inflam inh	TDP1 cell CPT
CCCSc1nc(-c2ccccc2)cc(C(F)(F)F)c1C#N	?	-1.4%	-6.2%	27.1	?
Cc1onc(-c2ccccc2Cl)c1C(=O)Nc1ccc(N2CCOCC2)cc1	?	3.3%	-2.6%	-5.8	?
CCc1ccc(-c2nc(CSCC(=O)NCCCN3CCCC3=O)c(C)o2)cc1	?	-0.8%	-3.7%	3.3	?
NC(=O)c1ccc(NC(=O)COC(=O)c2cc3c(s2)CCC3)cc1	-23.3%	4.6%	8.3%	14.7	?
COc1cc(NS(=O)(=O)c2ccc(N/C=C\C(=O)c3ccc(C)cc3)cc2)nc(OC)n1	20.6µM*	-2.1%	-5.1%	0.0	11.6µM*
Cc1ccccc1NC(=O)c1ccc(-n2cncn2)nc1	-17.1%	-3.2%	-1.4%	-5.2	-12.0%
CC(Oc1cccc(Br)c1)C(=O)NNC(=O)c1ccccn1 (stereo not drawn)	2.31µM*	?	?	92.8	2.91µM*
CC(C)NC(=O)C1(C)CN(S(C)(=O)=O)CC(=O)N1Cc1cccc(F)c1 (stereo not drawn)	16.6%	20.3%	16.0%	4.3	18.1%
COc1ccccc1CNC(=O)Cn1ncc2c3ccccc3n(Cc3ccccc3C)c2c1=O	16.4µM*	.	.	.	7.31µM*
Cc1cccc(C)c1-n1ncc(C(=O)NCc2ccc3c(c2)OCO3)c1C1CCN(C(=O)OC(C)(C)C)CC1	14.6µM*	.	.	.	?
COc1cc([N+](=O)[O-])cc(/C=N/NC(=O)Cn2nc(C)cc2C)c1O	23.1µM*	?	?	7.0	?
CCNc1nc(C#N)nc(Nc2ccccc2)n1	11.2µM*	.	.	.	?
COc1ccccc1NC(=O)N(C)C[C@@H]1OCc2cn(nn2)CCCC(=O)N([C@H](C)CO)C[C@H]1C	14.6%	4.3%	4.4%	-12.3	8.7%
Cc1ccc(CN(C)C(=O)COC(=O)CSc2ccc([N+](=O)[O-])cc2)cc1	16.4µM*	20.7%	13.0%	4.1	?
CCOC(=O)N1CCC(NCCNC(=O)c2cccs2)CC1	-6.3%	17.6%	15.5%	-15.4	-6.9%
O=C(COC(=O)c1cccnc1Cl)Nc1ccc2c(c1)OCCO2	-9.4%	16.1%	13.6%	2.7	-12.8%
CCCN(C(=O)CCc1nc(-c2ccc(C)cc2)no1)c1ccc(OCC)cc1	?	.	.	.	16.4µM*
Cc1cccc(C2CC(c3ccc(Cl)cc3)Nc3nc(N)nn32)c1 (stereo not drawn)	?	12.0%	7.5%	-25.4	?
CC(=O)N1CCc2cc(NC(=O)C3(C)CCN3CCc3ccccc3)ccc21 (stereo not drawn)	20.6µM*	?	?	-6.2	20.6µM*
COc1cccc(C(C(=O)NC(C)(C)C)N(Cc2ccc(C)cc2)C(=O)CCC(=O)Nc2cc(C)on2)c1OC (stereo not drawn)	?	-3.2%	-16.4%	-11.0	?
COc1cc2ccccc2cc1C(=O)N1CCc2ccccc21	14.6µM*	?	?	0.6	16.4µM*
O=C(COC(=O)c1cc([N+](=O)[O-])ccc1NCCO)Nc1cccc(S(=O)(=O)N2CCCC2)c1	13µM*	-5.4%	0.8%	-4.6	29.1µM*
COc1ccc(-c2csc(NC(=O)CN3C(=O)NC4(CCCC4)C3=O)n2)cc1OC	-20.3%	6.8%	0.3%	-61.7*	-27.1%
COCCCCOc1cc2nc(N3CCCN(C)CC3)nc(NC3CCN(C)CC3)c2cc1OC	11.2µM*	-15.3%	8.5%	.	12.6µM*
C/C(=N\O)c1ccc2c(c1)OCCO2	3.66µM*	1.9%	-0.6%	-24.0	-4.2%
SMILES	TDP1 cell noCPT	HT1080-NT tox	HT1080 IDH1KD tx	IL-1B inflam inh	TDP1 cell CPT
O=S(=O)(NCC(c1ccco1)N1CCN(c2ccc(F)cc2)CC1)c1cc(F)ccc1F (stereo not drawn)	16.4µM*	.	.	.	18.4µM*
Cc1ccc(-c2nc(NC(=O)CSc3ccc4ccccc4n3)ns2)cc1	?	3.0%	16.9%	9.6	14.6µM*!
CCOC(=O)CNc1c(-c2ccc(O)cc2)nc2ccccn12	-27.4%	1.2%	-4.1%	-16.4	-26.7%
Cc1cc(C)n2c(Nc3c(C)cccc3C)c(-c3ccccn3)nc2n1	7.31µM*	?	18.4µM*	182.9	5.8µM*
O=C(Cn1ncc2c(=O)oc3ccccc3c21)NCc1cccnc1	9.2µM*	-1.7%	-3.9%	4.2	1.3µM*
CCOC(=O)C1CCCN(C(=O)CN2C(=O)C(CC)Oc3ccc(C)cc32)C1 (stereo not drawn)	-16.1%	3.1%	13.9%[9.24 µM]	27.8	?
CCN(CC)S(=O)(=O)c1ccc(N2CCCC2)c(NS(=O)(=O)c2ccc([N+](=O)[O-])cc2)c1	-28.5%	2.9%	7.2%	7.9	?
COc1ccc(CCNC(=O)c2ccc3c(Cl)c4c(nc3c2)CCCC4)cc1OC	4.11µM*	.	.	.	14.6µM*
Cc1c(Cl)ccc(S(=O)(=O)N2CCN(C)CC2)c1Cl	-22.9%	2.6%	-2.1%	1.9	-8.4%
Fc1ccc(-c2nc3c(-c4ccc(Cl)cc4)cnn3cc2CCN2CCOCC2)cc1	-3.6%	?	?	-9.6	11.3%
Nc1nc(N)c2cc(Sc3ccc(Cl)cc3)ccc2n1	1.03µM*	2.59µM*	5.8µM*	?	3.66µM*
COc1ccc(N2CCN(CC(=O)c3c(C)n(C)c4ccc(OC)cc34)CC2)cc1	23.1µM*	-0.4%	-9.3%	.	18.4µM*
CCOC(=O)C1CCN(C(=O)COC(=O)COc2ccccc2OC)CC1	-20.4%	11.5%	9.7%	44.1	5.6%
N#Cc1ccc(C(=O)Nc2cc(-c3ccc(F)cc3)nn2-c2ccccc2)cc1	?	-10.5%	-0.4%	-6.2	14.6µM*
COc1ccc(/C=N/NC(=O)c2cccc([N+](=O)[O-])c2)cc1OS(=O)(=O)c1ccccc1	16.4µM*	11.8%	17.2%	-18.8	?
O=C(C[C@H]1C=C[C@@H](NC(=O)Cc2cccnc2)[C@@H](CO)O1)NCc1ccc2c(c1)OCO2	5.6%	21.0%	12.9%	24.4	-3.2%
COc1ccc(S(=O)(=O)N2Cc3ccccc3CC2C(=O)Nc2ccc(O)cc2)cc1OC (stereo not drawn)	?	-6.5%	0.3%	-22.9	-10.2%
O=C(CCC1CCCN(C(=O)c2cc3ccccc3o2)C1)NCc1ccc(F)c(F)c1 (stereo not drawn)	16.4µM*	2.2%	1.2%	0.0	16.4µM*
Cc1nnsc1C(=O)Oc1ccc(Cl)cc1	5.6%	.	.	.	-0.8%
CC(=O)c1ccc2c(c1)Nc1ccccc1S2	?	-0.4%	-2.2%	-15.3	-13.3%
Cc1cc(NC(=O)C(C)SCC(=O)Nc2cc(Cl)ccc2N2CCN(C)CC2)no1 (stereo not drawn)	-20.9%	-1.2%	2.5%	2.4	-17.8%
Cc1cccc(-c2cc3nc(C)cc(N4CC(C)CC(C)C4)n3n2)c1 (stereo not drawn)	16.4µM*	9.5%	14.1%	39.3	16.4µM*
Cc1oc(-c2ccc(Cl)cc2)nc1CN1CCC(C(=O)NCc2ccco2)CC1	?	-25.3%	-1.8%	-21.2	-23.3%
COC(=O)[C@]12CCCCC=C1N(CCc1ccc(OC)c(OC)c1)C(=O)[C@H](CC(=O)N1CCCC1)C2	?	14.5%	1.9%	?	?
